# According to publication PMC5540273 (PLoS ONE, 2017):
# How the values were obtained:
# Conditions in all cases: concentration: 1 μM, replicates: in singlicate; n = 1
# [1] = system: CSNK2A2
# [2] = system: T1, CTK
# T1 construct: gene MATK
# [3] = system: DAPK1
# [4] = system: DAPK2
# [5] = system: DAPK3
# [6] = system: T2, DCAMKL1
# T2 construct: gene DCLK1
# [7] = system: T3, DCAMKL2
# T3 construct: gene DCLK2
# [8] = system: T4, DCAMKL3
# T4 construct: gene DCLK3
# [9] = system: DDR1
# [10] = system: DDR2
# [11] = system: T5, DLK
# T5 construct: gene MAP3K12
# [12] = system: T6, DMPK2
# T6 construct: gene CDC42BPG
# [13] = system: DMPK
# [14] = system: T7, DRAK1
# T7 construct: gene STK17A
# [15] = system: T8, DRAK2
# T8 construct: gene STK17B
# [16] = system: DYRK1A
# [17] = system: DYRK1B
# [18] = system: DYRK2
# [19] = system: EGFR
# [20] = system: EIF2AK1
# 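Also: KINOMEscan kinase panel screen.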
Compound,%Inh [1],%Inh [2],%Inh [3],%Inh [4],%Inh [5],%Inh [6],%Inh [7],%Inh [8],%Inh [9],%Inh [10],%Inh [11],%Inh [12],%Inh [13],%Inh [14],%Inh [15],%Inh [16],%Inh [17],%Inh [18],%Inh [19],%Inh [20]
COc1cc(Nc2nccc(N3CCC(NC(=O)C(C)c4ccc(Cl)cc4)C3)n2)cc(OC)c1OC (stereo not drawn) [GSK1379757],0%,0%,0%,0%,0%,11%,0%,0%,0%,6%,29%,8%,0%,0%,0%,9%,0%,0%,23%,0%
Cc1c(Cn2c(C)nn3c(=O)cc(N4CCO[C@H](C)C4)nc23)cccc1C(F)(F)F [GSK2373690],0%,0%,0%,0%,8%,0%,17%,11%,15%,2%,0%,5%,23%,1%,1%,19%,20%,17%,10%,0%
CN1C(=O)C(Nc2cc(Cl)c(O)c(Cl)c2)=C(c2ccc(Cl)cc2)C1=O [SB-404321],0%,52%,0%,0%,0%,0%,0%,0%,0%,10%,33%,0%,0%,0%,0%,0%,50%,0%,52%,0%
CN(C)c1cc(-c2ccc3c(N)n[nH]c3c2)nc(N)n1 [GSK2219329],11%,0%,0%,0%,0%,9%,0%,0%,0%,0%,7%,5%,0%,36%,0%,9%,5%,67%,43%,0%
O=c1cc(N2CCOCC2)nc2n(Cc3ccc(F)c(Cl)c3)ccn12 [GSK2297099],6%,0%,23%,0%,23%,0%,0%,0%,10%,0%,6%,0%,0%,0%,0%,12%,39%,0%,18%,0%
Cl.c1ccc(Cn2cnc3cc(Nc4ncnc5ccccc45)ccc32)cc1 [GW272142],0%,0%,0%,0%,22%,4%,20%,0%,5%,14%,6%,11%,0%,0%,0%,17%,2%,21%,20%,0%
COc1cc2nccc(Nc3cccc(Oc4ccccc4)c3)c2cc1OC.Cl [GW284543],4%,10%,0%,0%,0%,11%,0%,23%,17%,9%,24%,0%,0%,2%,26%,6%,0%,11%,40%,0%
Cc1cc(Nc2nc(-c3cccc(C)n3)nc3ccccc23)ccn1 [GW872411],5%,18%,0%,0%,1%,26%,0%,0%,0%,0%,0%,2%,0%,0%,0%,0%,2%,0%,0%,0%
COc1ccc(CNC(=O)NC2CCN(c3ccnc(Nc4ccc(F)cc4)n3)C2)cc1 (stereo not drawn) [GSK1379706],12%,0%,0%,14%,30%,14%,60%,2%,8%,63%,42%,16%,0%,6%,0%,0%,0%,0%,20%,0%
CCC(=O)c1c(-c2ccccc2)c2cc(Cl)ccc2c(=O)n1Cc1cc(S(C)(=O)=O)n(CC(F)F)n1,0%,0%,0%,0%,0%,19%,0%,1%,18%,10%,0%,0%,0%,0%,0%,0%,13%,17%,1%,0%
COc1cccc(C2=C(Nc3cccc(C(=O)O)c3)C(=O)NC2=O)c1 [SB-390770],19%,0%,6%,0%,0%,12%,0%,13%,0%,6%,0%,4%,0%,0%,0%,14%,0%,0%,12%,0%
O=C(NCc1cccs1)c1cc(C(=O)c2c(Cl)cccc2Cl)c[nH]1 [GW823670],0%,0%,0%,8%,22%,14%,18%,2%,26%,0%,0%,4%,6%,4%,0%,0%,16%,0%,0%,0%
Nc1ncnc2c1ncn2-c1ccc(Cl)cc1 [AH2635],1%,0%,0%,0%,0%,10%,0%,0%,0%,21%,27%,12%,0%,17%,0%,0%,0%,2%,15%,0%
CCn1c(-c2nonc2N)nc2ccccc21 [SB-693162/GW549034],19%,31%,13%,0%,0%,0%,0%,13%,0%,0%,0%,0%,0%,9%,0%,49%,16%,37%,0%,48%
CN1C(=O)C(Nc2ccccc2)=C(c2ccccc2)C1=O [SB-300079],0%,28%,0%,0%,0%,22%,0%,0%,0%,37%,1%,0%,0%,0%,0%,0%,17%,10%,16%,0%
Nc1nc(-c2ccccc2F)c(-c2ccnc3ccccc23)s1 [GW560459],0%,0%,0%,0%,13%,12%,1%,1%,7%,34%,36%,3%,0%,0%,3%,9%,4%,0%,36%,0%
Cc1ccc(-c2ccc3c(ccc4sc5c(c43)NC[C@@H](C)N=C5N(C)C)n2)cn1,0%,8%,0%,0%,0%,9%,0%,0%,0%,0%,0%,0%,0%,0%,0%,0%,0%,0%,23%,7%
COc1cccc(-n2cnc3c(N)ncnc32)c1 [SKF-97416],11%,48%,15%,0%,3%,0%,4%,0%,0%,21%,17%,7%,11%,37%,0%,12%,2%,39%,18%,35%
